Source: PubChem BioAssay
The list is not random: actives were taken first. Their share in the collection is about 4.7%.
ATG4B inhibitor – ATG4B protease inhibitors, primary screen, biochemical, fluorescence, uHTS | inhibition, % at 8.33 µM | ATG4B cleavage of LC3-PLA2, NBD-HPC fluorescence, 1 h | hit rate 0.51% among 340,000 | Cysteine protease ATG4B (Homo sapiens), Q9Y4P1; in the data active = inhibition above about 40%
Target sequence (Q9Y4P1 whole entry, looked up): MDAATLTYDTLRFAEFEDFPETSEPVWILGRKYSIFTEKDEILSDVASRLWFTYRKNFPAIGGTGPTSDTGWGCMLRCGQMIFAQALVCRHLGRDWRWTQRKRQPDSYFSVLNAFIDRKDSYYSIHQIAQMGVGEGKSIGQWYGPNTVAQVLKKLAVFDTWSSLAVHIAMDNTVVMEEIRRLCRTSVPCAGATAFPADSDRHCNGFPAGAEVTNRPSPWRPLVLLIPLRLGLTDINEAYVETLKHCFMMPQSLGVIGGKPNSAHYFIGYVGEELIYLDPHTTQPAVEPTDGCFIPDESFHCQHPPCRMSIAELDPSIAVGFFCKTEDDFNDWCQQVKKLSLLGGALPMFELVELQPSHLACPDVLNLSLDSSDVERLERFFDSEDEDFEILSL
SKKanGAS inh – S. pyogenes SKKanGAS growth inhibitors in kanamycin, primary screen, streptokinase expression inhibitor project, SKKanGAS strain, BacTiter-Glo luminescence; AID 1662, 2009; 6 h; hit rate 1.3% among 300,000; inhibition, % at 7.5 µM;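 active = mean replicate score, as percent of positive control median, at least 50; inconclusive = mean below 50 but one replicate at or above 50; inactive = mean and every replicate below 50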;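 also: strain carries kanamycin resistance gene driven by streptokinase promoter and grows in 40 µg/ml kanamycin; loss of luminescence reflects streptokinase promoter inhibition or plain growth inhibition; 0% = median of DMSO wells and 100% = positive control at its reference dose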
tim10-1 inh – growth inhibitors of tim10-1 mutant yeast, primary screen, luminescence, uHTS; inhibition, % at 20 µM; S. cerevisiae tim10-1 ts strain growth, BacTiter-Glo, 24 h; hit rate 2.2% among 330,000;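 active = inhibition of at least 40%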;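 also: mutant grown at 25 °C; 0% = DMSO wells with yeast and 100% = wells holding no yeast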
tim23-1 inh – growth inhibitors of tim23-1 mutant yeast, primary screen, luminescence, uHTS | S. cerevisiae tim23-1 growth, BacTiter-Glo luminescence, 24 h | inhibition, % at 20 µM | hit rate 1.3% among 330,000;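 active = growth inhibition of the mutant yeast at or above 50%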;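 also: temperature-sensitive mutant grown at 25 °C; plate controls were DMSO-treated mutant yeast for no effect and medium wells lacking yeast for full effect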
PfHsp90 yeast 2 – growth inhibition of PfHsp90-expressing yeast, primary screen, antimalarial PfHsp90 inhibitor project, S. cerevisiae, BacTiter-Glo luminescence, single point, set 2; BacTiter-Glo ATP, 48 h; yeast lacking PDR1 and PDR3 efflux regulators; inhibition, % at 9.4 µM; AID 504621, 2011; hit rate 0.32% among 310,000;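 active = every replicate shows inhibition above about 80%, whatever the replicate mean, limit read from the data; inconclusive = mean inhibition reaches the set limit but some replicate falls short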;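 also: 0% = DMSO neutral controls and 100% = 20 µM radicicol positive controls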
TIM10 inh – growth inhibitors of isogenic TIM10 control yeast, primary screen, counter-screen for tim10-1 yeast inhibitor project, luminescence, uHTS. S. cerevisiae TIM10 strain growth, BacTiter-Glo luminescence, 24 h. inhibition, % at 10 µM. hit rate 1.4% among 330,000;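 active = inhibition of 40% or more at the single tested concentration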;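 also: wild-type TIM10 isogenic control strain grown at permissive 25 °C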
tim10-1 confirm – growth inhibitors of tim10-1 mutant yeast, confirmation, single concentration, luminescence, S. cerevisiae | shares compounds with tim10-1 inh | S. cerevisiae tim10-1 ts strain growth, BacTiter-Glo, 24 h | inhibition, % at 20 µM | hit rate 56% among 7,400 | AID 463213, 2010;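 active = inhibition of yeast growth at or above a set limit in either of two repeat tests at 20 µM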;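 also: tim10-1 mutant grown at permissive 25 °C to find synthetic lethal compounds; 0% = DMSO yeast wells and 100% = medium wells without yeast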
tim10 confirm – growth inhibitors of wild-type TIM10 yeast, confirmation, counter-screen for tim10-1 synthetic lethality project, single concentration, luminescence, S. cerevisiae; inhibition, % at 10 µM; hit rate 63% among 4,600; shares compounds with TIM10 inh; S. cerevisiae tim10 strain growth, BacTiter-Glo luminescence, 24 h;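 active = inhibition of yeast growth at or above a set limit in either of two replicates at 10 µM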;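 also: this counterscreen used the strain with wild-type TIM10; 0% = yeast with DMSO and 100% = medium wells lacking yeast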
Numbers without * were called inactive; ? = inconclusive; / = no result shown.

SMILES	ATG4B inhibitor	SKKanGAS inh	tim10-1 inh	tim23-1 inh	PfHsp90 yeast 2	TIM10 inh	tim10-1 confirm	tim10 confirm
O=C(COC(=O)c1ccc([N+](=O)[O-])s1)NCc1ccc(F)cc1	-8	16	45*	23	-8	64*	17	-9
COc1ccccc1/C=C/C(=O)c1ccc(NC(C)=O)cc1	0	-10	43*	33	3	44*	24	-3
S=c1[nH]nc(C2CCCCC2)n1/N=C/c1cccs1	-12	0	43*	38	-11	41*	11	40*
COc1ccc(C(=O)Nc2ccc(S(=O)(=O)N3CCCCC3)cc2)cc1OC	-14	4	49*	-4	21	60*	33*	-21
Cc1csc(NC(=O)C2CC(=O)N(c3ccc4c(c3)OCCO4)C2)n1 (stereo not given)	0	/	-4	8	0	1	/	/
CCn1c(SCC(N)=O)nnc1-c1ccc(OC)c(OC)c1	-11	-9	14	-7	-5	4	/	/
CCCCn1c(=S)[nH]c2ccc(N3CCOCC3)cc2c1=O	/	7	22	-23	/	31	/	/
Cc1cccc(N2C(=O)CC(N3CCC(c4nc5ccccc5[nH]4)CC3)C2=O)c1 (stereo not given)	-6	4	35	17	-4	14	/	/
COc1ccc(-n2cnnc2SCC(=O)N2CCN(c3ccccc3)CC2)cc1	1	1	13	5	-2	-4	/	/
CCOC(=O)N1CCN(S(=O)(=O)c2ccc(C(=O)N(CCN(CC)CC)c3nc4ccc(C)cc4s3)cc2)CC1	4	2	48*	31	-23	40	35*	14
CCCOc1ccc(CC(CC(=O)O)(C(=O)O)C(=O)O)cc1	6	1	2	9	9	0	/	/
Cc1ccc(C(=O)NCCNc2ncc(C(F)(F)F)cc2Cl)cc1[N+](=O)[O-]	-17	-1	-4	24	-4	10	/	/
Cc1cc(C(=O)Nc2ccc(S(=O)(=O)N3CCCC3)cc2)cs1	2	/	44*	44	-21	56*	40*	36*
CCN(CC)c1ccc(-n2cc3c(=O)n(C)c(=O)n(C)c3c2)cc1	-1	?	40*	50	2	46*	31*	-3
NC(=S)N/N=C/c1cccc(/C=N/NC(N)=S)c1	-2	-21	-10	-6	-13	13	/	/
CCNc1nc(CN2CCCCC2)nc2scc(-c3ccccc3)c12	-12	-17	8	-12	5	14	/	/
Cc1ccc(OC(C)C(=O)N2CCCc3ccccc32)cc1 (stereo not given)	-15	-6	24	29	10	23	/	/
O=C(NCC1(c2ccccc2)CCCC1)c1ccc(Br)o1	15	4	31	21	-22	0	/	/
Oc1ccccc1N1CCN(c2ncnc3scc(-c4ccccc4)c23)CC1	-9	13	19	33	-46	39	/	/
CC(=O)c1ccc(NC(=O)c2ccc([N+](=O)[O-])o2)cc1	-2	9	57*	-20	3	81*	43*	90*
O=C(COc1ccccc1Cl)NNC(=O)c1cc(S(=O)(=O)N2CCOCC2)ccc1N1CCCC1	-11	-4	4	12	2	4	/	/
O=C(Nc1ccc(O)c(C(=O)O)c1)c1cccc(NC(=O)c2ccco2)c1	4	2	-11	-13	18	-1	/	/
COC(=O)CN(c1ccc(C)cc1)S(=O)(=O)c1ccc2c(c1)n(C)c(=O)c(=O)n2C	0	-3	14	9	36	6	/	/
CCN1C(=O)/C(=C/N(C(C)=O)c2ccccc2)N(c2ccccc2)C1=S	5	4	45*	29	2	50*	42*	-39
